Results reported in PubChem BioAssay (EPA / NIEHS).
Several values for one entry are separate records, joined by “and”; a condition that tells them apart may be missing. Identical values can stand only once. Some compounds were tested as several samples or in several runs, with calls that do not always agree. Activity calls are given as the source filed them. The calls were made as follows: active = hit-call score of the fitted dose curve at least 0.9, where 1 is the maximum; inactive = score below 0.9.

What was measured:
[1] = read-out: TIMP metallopeptidase inhibitor 2 (TIMP2), TIMP2 (gene 7077); assay: BSK_KF3CT_TIMP2: BioMAP Diversity Plus: KF3CT Assay for TIMP metallopeptidase inhibitor 2 (TIMP2) Biomarker Activity (AID 2283071); settings: primary human keratinocytes with fibroblasts; actives raise or lower the signal
Outline: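 Keratinocyte–fibroblast co-culture, 24 h exposure; TIMP-2 ELISA, DMSO-normalised bidirectional fit. Parallel SRB (0.1%, TCA-fixed, 560 nm) total-protein staining gauges cytotoxicity.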

[2] = read-out: Transforming growth factor beta 1 (TGFb1), TGFB1 (gene 7040); assay: BSK_KF3CT_TGFb1: BioMAP Diversity Plus: KF3CT Assay for Transforming growth factor beta 1 (TGFb1) Biomarker Activity (AID 2283072); settings: primary human keratinocytes with fibroblasts; actives raise or lower the signal
Outline: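 Signal changes in either direction, relative to DMSO, define activity here. TGF-b1 is read by ELISA from a human keratinocyte-fibroblast co-culture 24 h post-dose.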

[3] = read-out: C-C motif chemokine 2 (Homo sapiens) (UniProt P13500); assay: BSK_KF3CT_MCP1: BioMAP Diversity Plus: KF3CT Assay for Monocyte Chemoattractant Protein 1 (MCP1/CCL2) Biomarker Activity (AID 2283073); settings: primary human keratinocytes with fibroblasts; actives raise or lower the signal
Outline: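 ELISA readout of MCP-1 after 24 h chemical dosing of a human skin primary co-culture of keratinocytes and foreskin fibroblasts. Activity was fitted in both directions against DMSO.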

[4] = read-out: Matrix Metallopeptidase 9 (MMP9), MMP9 (gene 4318); assay: BSK_KF3CT_MMP9: BioMAP Diversity Plus: KF3CT Assay for Matrix Metallopeptidase 9 (MMP9) Biomarker Activity (AID 2283074); settings: primary human keratinocytes with fibroblasts; actives raise or lower the signal;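 as to AC50: MMP9 protein level quantified by ELISA in the co-culture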
Outline: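 Human keratinocyte/foreskin fibroblast co-culture; compound added; 24 h; MMP-9 by ELISA; bidirectional fit vs DMSO baseline.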

CD40, CD40 (gene 958) [5] = assay: BSK_LPS_CD40: BioMAP Diversity Plus: LPS Assay for CD40 Biomarker Activity (AID 2283076); settings: primary human HUVEC with PBMC; actives raise or lower the signal
Outline: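 Cells were dosed, incubated 24 h, then assayed for CD40 by ELISA. Gain or loss of signal was analysed relative to DMSO controls. The culture paired human umbilical vein endothelium with peripheral blood mononuclear cells.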

[6] = read-out: E-selectin (Homo sapiens) (UniProt P16581); assay: BSK_LPS_Eselectin: BioMAP Diversity Plus: LPS Assay for Eselectin Biomarker Activity (AID 2283077); settings: primary human HUVEC with PBMC; actives raise or lower the signal
Outline: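 Primary human vascular co-culture (endothelium plus PBMC) was dosed with chemical, then E-selectin quantified by ELISA at 24 h. Endpoint values derive from bidirectional curve fitting relative to DMSO.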

[7] = read-out: Interleukin-8 (IL8), CXCL8 (gene 3576); assay: BSK_LPS_IL8: BioMAP Diversity Plus: LPS Assay for Interleukin-8 (IL8) Biomarker Activity (AID 2283078); settings: primary human HUVEC with PBMC; actives raise or lower the signal
Outline: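 Readout is IL-8 by ELISA, taken 24 h after compounds were added to LPS-stimulated endothelial/PBMC co-cultures. Both increases and decreases relative to DMSO control were scored through bidirectional fitting.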

[8] = BSK_LPS_SRB: Viability Assessment in the BioMAP Diversity Plus: LPS Assay (AID 2283079); settings: primary human HUVEC with PBMC;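 also: total protein by sulforhodamine B absorbance as a cytotoxicity measure; measured one day after compound addition; fitted in both directions against DMSO so loss or gain of signal counts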
Outline: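 Readout is SRB absorbance at 560 nm (0.1% stain, TCA-fixed parallel cultures) as a total-protein cytotoxicity measure. Cells: primary human umbilical vein endothelium plus peripheral blood mononuclear cells, 24 h after chemical exposure; DMSO served as baseline.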

[9] = read-out: Monocyte Chemoattractant Protein-1 (MCP1), CCL2 (gene 6347); assay: BSK_LPS_MCP1: BioMAP Diversity Plus: LPS Assay for Monocyte Chemoattractant Protein-1 (MCP1) Biomarker Activity (AID 2283081); settings: primary human HUVEC with PBMC; actives raise or lower the signal;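 as to AC50: secreted MCP-1 protein quantified by ELISA in culture supernatant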
Outline: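 Human endothelial–PBMC co-cultures were dosed with chemical, then LPS-driven MCP-1 levels were quantified by ELISA at 24 h. Activity in either direction was fitted versus DMSO negative control.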

[10] = read-out: Macrophage colony-stimulating factor (MCSF), CSF1 (gene 1435); assay: BSK_LPS_MCSF: BioMAP Diversity Plus: LPS Assay for Macrophage colony-stimulating factor (MCSF) Biomarker Activity (AID 2283083); settings: primary human HUVEC with PBMC; actives raise or lower the signal
Outline: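 ELISA readout of M-CSF after 24 h compound exposure in a human endothelial/PBMC co-culture. Activity, in either direction, is fitted relative to DMSO vehicle.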

[11] = read-out: Tissue Factor, F3 (gene 2152); assay: BSK_LPS_TissueFactor: BioMAP Diversity Plus: LPS Assay for Tissue Factor Biomarker Activity (AID 2283084); settings: primary human HUVEC with PBMC; actives raise or lower the signal
Outline: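 ELISA signal for cell-surface Tissue Factor (CD142) was read 24 h after compound dosing of an LPS-stimulated human endothelial–PBMC primary co-culture. Gain or loss of signal was scored relative to DMSO.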

[12] = read-out: Tumor necrosis factor (Homo sapiens) (UniProt P01375); assay: BSK_LPS_TNFa: BioMAP Diversity Plus: LPS Assay for Tumour Necrosis Factor alpha (TNFa) Biomarker Activity (AID 2283085); settings: primary human HUVEC with PBMC; actives raise or lower the signal
Outline: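 Primary human vascular co-culture of HUVEC and PBMC; TNFa ELISA 24 h after treatment, analysed as increase or decrease relative to DMSO control.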

[13] = read-out: Vascular cell adhesion molecule 1 (VCAM1), VCAM1 (gene 7412); assay: BSK_LPS_VCAM1: BioMAP Diversity Plus: LPS Assay for Vascular cell adhesion molecule 1 (VCAM1) Biomarker Activity (AID 2283086); settings: primary human HUVEC with PBMC; actives raise or lower the signal
Outline: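 Primary human vascular co-culture (umbilical vein endothelium plus PBMC) stimulated with LPS received chemical; 24 h later VCAM-1 was read by ELISA. Overt cytotoxicity was assessed by sulforhodamine B staining of parallel cultures at the same time point.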

CD38, CD38 (gene 952) = assay: BSK_SAg_CD38: BioMAP Diversity Plus: SAg Assay for CD38 Biomarker Activity (AID 2283087); settings: primary human HUVEC with PBMC; actives raise or lower the signal
Outline: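 Fluorescence ELISA of cell-surface CD38 served as the read-out, with either increase or decrease fitted against DMSO controls. Cells were a human umbilical vein endothelium plus PBMC co-culture under SEB/TSST-1 stimulation, measured 24 h after dosing.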

CD40, CD40 (gene 958) [14] = assay: BSK_SAg_CD40: BioMAP Diversity Plus: SAg Assay for CD40 Biomarker Activity (AID 2283088); settings: primary human HUVEC with PBMC; actives raise or lower the signal
Outline: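 Compounds were dosed onto a human primary endothelial–PBMC co-culture, and after 24 h CD40 was quantified by ELISA using a fluorescence signal. Activity in either direction was fitted relative to DMSO.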

CD69, CD69 (gene 969) = assay: BSK_SAg_CD69: BioMAP Diversity Plus: SAg Assay for CD69 Biomarker Activity (AID 2283089); settings: primary human HUVEC with PBMC; actives raise or lower the signal;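 as to AC50: cell surface CD69 protein quantified by ELISA with fluorescence detection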
Outline: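 HUVEC co-cultured with PBMC were dosed with chemical, and CD69 was measured by ELISA with fluorescence read-out 24 h later. Bidirectional curve fitting used DMSO as negative control and activity baseline.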

[15] = read-out: Monocyte Chemoattractant Protein-1 (MCP1), CCL2 (gene 6347); assay: BSK_SAg_MCP1: BioMAP Diversity Plus: SAg Assay for Monocyte Chemoattractant Protein-1 (MCP1) Biomarker Activity (AID 2283090); settings: primary human HUVEC with PBMC; actives raise or lower the signal
Outline: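 MCP-1 levels in the endothelial–PBMC SAg co-culture were quantified by ELISA at 24 h post-dosing; both increases and decreases versus DMSO scored. Cytotoxicity monitored by SRB total protein in parallel cultures.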

[16] = read-out: urokinase plasminogen activator (uPA), PLAU (gene 5328); assay: BSK_KF3CT_uPA: BioMAP Diversity Plus: KF3CT Assay for urokinase plasminogen activator (uPA) Biomarker Activity (AID 2283075); settings: primary human keratinocytes with fibroblasts; actives raise or lower the signal
Outline: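 ELISA readout of uPA, analyzed for signal gain or loss relative to DMSO, from a human primary keratinocyte–foreskin fibroblast co-culture measured 24 h after chemical treatment.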

[17] = BSK_LPS_PGE2: BioMAP Diversity Plus: LPS Assay for Prostaglandin E2 (PGE2) Biomarker Activity (AID 2283082); settings: primary human HUVEC with PBMC; actives raise or lower the signal;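 as to AC50: secreted prostaglandin E2 measured by ELISA in LPS-stimulated co-culture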
Outline: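 Endpoint derived from bidirectional curve fitting versus DMSO of ELISA-measured PGE2 in LPS-stimulated human primary vascular co-culture (HUVEC with PBMC) harvested at 24 h.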

[18] = read-out: Interleukin-1 alpha (IL1a), IL1A (gene 3552); assay: BSK_LPS_IL1a: BioMAP Diversity Plus: LPS Assay for Interleukin-1 alpha (IL1a) Biomarker Activity (AID 2283080); settings: primary human HUVEC with PBMC; actives raise or lower the signal
Outline: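 ELISA read-out of IL-1 alpha from a human primary vascular co-culture (endothelium plus PBMC) under LPS, sampled 24 hours post-dosing. Activity was fitted in both directions relative to DMSO controls.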

Measured: AC50

Chain of E-selectin (Homo sapiens) (P16581 whole entry, looked up): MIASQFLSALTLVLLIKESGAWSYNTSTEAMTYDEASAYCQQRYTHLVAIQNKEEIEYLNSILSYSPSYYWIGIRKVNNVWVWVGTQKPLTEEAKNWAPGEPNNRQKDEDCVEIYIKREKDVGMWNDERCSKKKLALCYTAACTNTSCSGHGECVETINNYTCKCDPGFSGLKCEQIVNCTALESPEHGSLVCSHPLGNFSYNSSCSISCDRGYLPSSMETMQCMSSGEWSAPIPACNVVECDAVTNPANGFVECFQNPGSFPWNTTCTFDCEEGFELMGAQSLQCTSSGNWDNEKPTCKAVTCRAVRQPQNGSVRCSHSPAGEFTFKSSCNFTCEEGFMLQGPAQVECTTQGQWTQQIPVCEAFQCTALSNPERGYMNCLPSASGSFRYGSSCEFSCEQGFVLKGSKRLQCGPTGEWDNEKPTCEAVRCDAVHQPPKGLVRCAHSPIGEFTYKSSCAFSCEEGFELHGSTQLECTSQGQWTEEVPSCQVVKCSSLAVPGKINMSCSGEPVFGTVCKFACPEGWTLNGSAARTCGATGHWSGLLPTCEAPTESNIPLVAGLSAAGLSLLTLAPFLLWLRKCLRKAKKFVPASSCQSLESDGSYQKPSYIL
Chain of Tumor necrosis factor (Homo sapiens) (P01375 whole entry, looked up): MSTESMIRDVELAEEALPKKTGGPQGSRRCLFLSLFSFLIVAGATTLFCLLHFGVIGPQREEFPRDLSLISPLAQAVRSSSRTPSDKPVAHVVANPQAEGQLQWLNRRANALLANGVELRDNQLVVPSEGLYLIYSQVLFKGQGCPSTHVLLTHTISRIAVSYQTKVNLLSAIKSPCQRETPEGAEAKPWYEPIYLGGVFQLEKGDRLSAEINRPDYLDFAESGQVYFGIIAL

CCNS(=O)(=O)C(F)(F)C(F)(F)C(F)(F)C(F)(F)C(F)(F)C(F)(F)C(F)(F)C(F)(F)F
inactive: [1] | [3] | CD40, CD40 (gene 958) [5] | [6] | [7] | [8] | [9] | [10] | [11] | [12] | [13] | [15]
active: [1] 48.2 µM and 54.7 µM | [2] 19.3 µM | [3] 47.8 µM | [4] 29.6 µM and 40.2 µM and 36.2 µM | CD40, CD40 (gene 958) [5] 46.1 µM and 42.2 µM | [7] 30 µM | [8] 44.2 µM and 46 µM | [9] 48.8 µM and 51.7 µM | [10] 49 µM | [12] 1.1 µM | [13] 30 µM | CD38, CD38 (gene 952) 19.3 µM and 48.6 µM and 30 µM | CD40, CD40 (gene 958) [14] 12.2 µM and 36.6 µM and 30.4 µM | CD69, CD69 (gene 969) 5.71 µM and 24.7 µM and 20.2 µM | [15] 48.7 µM

CC(C)(O)c1cnn2c(-c3ccc(F)c(-c4c(F)cccc4C#N)c3)cnc2n1
active: [1] 31 µM | [2] 36 µM | [4] 34.6 µM | [16] 31.9 µM | [7] 3.82 µM | [17] 30.6 µM | [10] 20 µM | [12] 9.68 µM | [13] 20 µM | CD40, CD40 (gene 958) [14] 20 µM
inactive: [3] | CD40, CD40 (gene 958) [5] | [6] | [8] | [9] | [11] | CD38, CD38 (gene 952) | CD69, CD69 (gene 969) | [15]

Brc1ccc(Oc2ccccc2)cc1
not listed: CD38, CD38 (gene 952) | [17]
inactive: all other assays above

COc1cc(C=O)cc2c1[C@H](COC(N)=O)[C@]1(OC(C)=O)ON2C[C@H]2[C@@H]1N2C(C)=O
active: [1] 2.26 µM | [2] 2.21 µM | [3] 1.1 µM | [4] 2.07 µM | [16] 11.4 µM | CD40, CD40 (gene 958) [5] 20 µM | [6] 10.6 µM | [7] 13.3 µM | [8] 6.69 µM | [18] 19.7 µM | [9] 5.86 µM | [10] 3.97 µM | [11] 14.3 µM | [13] 16.7 µM | CD38, CD38 (gene 952) 15.9 µM | CD40, CD40 (gene 958) [14] 18.2 µM | CD69, CD69 (gene 969) 13.2 µM | [15] 5.75 µM
inactive: [12]

COC(=O)Nc1nc2ccccc2[nH]1
active: [8] 10.5 µM | [10] 7.04 µM | [13] 11.3 µM
not listed: CD38, CD38 (gene 952)
inactive: all other assays above

OCCCBr
inactive: all assays above

CC(C)N(Cc1ccccc1)C(=O)C(C)(C)C
not listed: [18]
inactive: all other assays above
